Only some compounds are listed: those with a hit (about 3% of all), similar ones and a draw of the others.
SKKanGAS inh – S. pyogenes SKKanGAS growth inhibitors in kanamycin, primary screen, streptokinase expression inhibitor project, SKKanGAS strain, BacTiter-Glo luminescence. 6 h. inhibition, % at 7.5 µM. actives 1.3% (n = 300,000). AID 1662, 2009;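 active means mean replicate score, as percent of positive control median, at least 50; inconclusive means mean below 50 but one replicate at or above 50; inactive means mean and every replicate below 50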;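 further: strain carries kanamycin resistance gene driven by streptokinase promoter and grows in 40 µg/ml kanamycin; loss of luminescence reflects streptokinase promoter inhibition or plain growth inhibition; 0% = median of DMSO wells and 100% = positive control at its reference dose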
KLF5 inhibitor – KLF5 expression inhibitors, primary screen, DLD-1 cells, luminescence | DLD-1 KLF5 promoter-luciferase reporter | AID 1700, 2009 | inhibition, % at 5 µM | actives 0.23% (n = 290,000);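 active means inhibition above a per-plate limit of that plate's mean compound inhibition plus 3 SD, cut at about 60% in these data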;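 further: 0% = DMSO wells and 100% = LY294002 at 200 µM; higher means less KLF5 promoter-driven luciferase light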
CSC inhib – cancer stem cell viability inhibitors, primary screen, luminescence; actives 1.1% (n = 300,000); AID 2717, 2010; inhibition, % at 7.5 µM; cancer stem cell-like cells viability; in the data active means inhibition above about 75%; inconclusive means no clear call, values can overlap the other calls; tested in HMLE shEcad cells
IEC-6 tox-1 – cytotoxicity in IEC-6 intestinal epithelial cells, primary screen, cytotoxicity control for KLF5 inhibitor project, cell-based, luminescence; inhibition, % at 5 µM; actives 0.78% (n = 290,000); AID 1825, 2009; IEC-6 cytotoxicity, luminescence viability;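 further: 0% = plate median of test compound wells and 100% = cytotoxic reference compound wells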
aSyn 5UTR inh – MLPCN primary screen, SNCA 5' untranslated region | alpha-synuclein 5'UTR reporter, inhibitor activity | inhibition, % (tested at 7.5 µM) | actives 0.82% (n = 300,000) | AID 1813, 2009; in the data active means inhibition above about 60%; inconclusive means no clear call, values can overlap the other calls;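 further: H4 neuroglioblastoma cells stably carrying SNCA 5'UTR luciferase fusion; 0% = DMSO wells and 100% = positive control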
KLF5 confirm – KLF5 expression inhibitors, confirmation, DLD-1 cells, luminescence; actives 79% (n = 610); AID 1834, 2009; inhibition, % at 4 µM; DLD-1 KLF5 promoter firefly luciferase reporter; shares compounds with KLF5 inhibitor;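 active means inhibition above a set limit taken from the earlier primary screen, cut at about 63% in these data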;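 further: 0% = DMSO wells and 100% = LY294002 at 200 µM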
IEC-6 tox-2 – cytotoxicity in rat IEC-6 cells, cytotoxicity control for KLF5 inhibitor project, cell-based, luminescence, triplicate; IEC-6 rat intestinal cells, viability luminescence; shares compounds with KLF5 inhibitor; actives 56% (n = 610); inhibition, % at 4 µM; in the data active means inhibition above about 23%;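 further: cells exposed to compounds for 48 hours before viability read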
IEC-6 cytotox cf – cytotoxic compounds in IEC-6 epithelial cells, confirmation, cytotoxicity control, cell-based, luminescence | actives 63% (n = 1,900) | AID 1907, 2009 | IEC-6 rat intestinal epithelial viability | inhibition, % at 5 µM | shares compounds with IEC-6 tox-1;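 further: 0% = vehicle and 100% = reference cytotoxic drug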
Numbers without * were called inactive; ? = inconclusive; nt = no result given. Unless noted, no stated cut-off is given here; in the data, active means inhibition above about 22%; inactive means the rest.

SMILES	SKKanGAS inh	KLF5 inhibitor	CSC inhib	IEC-6 tox-1	aSyn 5UTR inh	KLF5 confirm	IEC-6 tox-2	IEC-6 cytotox cf
O=C(O)/C=C\C(=O)Nc1ccc(N2CCN(c3ccc(Cl)cc3)CC2)cc1	4	-33	50	-5	-21	nt	nt	nt
COC(=O)c1ccc(NC(=O)c2ccccc2-c2ccccc2C(=O)O)cc1	-6	4	4	-2	4	nt	nt	nt
CCN(CC)c1ccc(/C=N/NC(=O)CNC(=O)C2COc3ccccc3O2)c(O)c1 (stereo not given)	59*	60	4	52*	55	nt	nt	48*
Cc1ccnc(NC(=O)c2ccccc2NC(=O)c2ccc(Cl)cc2Cl)c1	5	67*	61	78*	69*	69*	49*	59*
CCN1C(=O)C(O)(C2COC(C)(C)CC2=O)c2cc(Br)ccc21 (stereo not given)	-12	-5	36	84*	6	nt	nt	1
Cc1cccc(NC(=O)CNC(=O)CN2C(=O)NC3(CCCCC3C)C2=O)c1C (stereo not given)	-12	nt	1	nt	0	nt	nt	nt
C=C(C)Cn1c(SCC#N)nc2ccccc2c1=O	16	-10	7	-3	23	nt	nt	nt
Cc1ccc(-c2cnc(-c3ccccc3C(=O)O)o2)cc1	2	-45	2	1	-49	nt	nt	nt
COc1cc(NS(=O)(=O)c2ccc(OC)c(C)c2C)c(OC)cc1Cl	14	53	57	35*	-26	nt	nt	52*
CCOc1ccc2ccccc2c1C(=O)N[C@@H]1C(=O)N2[C@@H]1SC(C)(C)[C@@H]2C(=O)O	17	-14	-3	-2	2	nt	nt	nt
CCOC(=O)C(C)Oc1cccc2c(=O)n(CC(=O)NCc3ccccc3)ccc12 (stereo not given)	-8	63*	43	82*	73*	84*	58*	58*
c1ccc(COC(CN2CCCCCC2)CN2CCCCCC2)cc1	-1	-9	-9	-8	-24	nt	nt	nt
N=c1c(C(=O)NCC2CCCO2)cc2c(=O)n3ccccc3nc2n1Cc1ccccc1Cl (stereo not given)	3	-30	-12	30*	8	nt	nt	24*
O=C(O)c1ccc(N/N=C/c2cc3ccccc3nc2Cl)cc1	19	-76	1	22*	-143	nt	nt	31*
Cc1nc(Nc2cccc(C(C)O)c2)c2nnn(Cc3ccccc3F)c2n1 (stereo not given)	-4	-14	0	4	17	nt	nt	nt
CC(=O)Nc1sc2c(c1-c1nc3ccccc3s1)CCN(C(C)C)C2	nt	62*	56	99*	nt	62*	23*	29*
CCN1CCN(c2nc(Nc3ccccc3F)nc(N)c2[N+](=O)[O-])CC1	0	-23	-17	2	20	nt	nt	nt
OCCC1CN(CCCc2ccccc2)CCN1Cc1ccccc1 (stereo not given)	-7	-22	20	23*	1	nt	nt	3
CCOC(=O)c1ccc(NC(=O)Cn2ncc(Cl)c(Cl)c2=O)cc1	2	-1	90*	35*	-2	nt	nt	32*
NC(=O)CN1C(=O)C(=O)N(Cc2ccccc2Cl)C1=O	2	42	-11	44*	4	nt	nt	-7
O=C1NC(=O)/C(=C/c2ccc(-c3cc(C(=O)O)ccc3Cl)o2)S1	34	-11	-8	-19	-22	nt	nt	nt
Cc1cccc(OCCCCc2c(C)n[nH]c2C)c1	-5	-7	-4	1	26	nt	nt	nt
O=C(CN(Cc1ccc(Cl)cc1)C(=O)CNS(=O)(=O)c1ccccc1)NCC1CCCO1 (stereo not given)	-3	3	3	-2	0	nt	nt	nt
Cc1cc(NC(=O)CN2C(=O)c3ccccc3S2(=O)=O)no1	29	-15	-5	-2	0	nt	nt	nt
Cc1nnc(N/N=C/c2ccc(-c3ccc(Br)cc3)o2)n1N	2	-36	-3	37*	-28	nt	nt	-11
CCN(CC)c1ccc(-c2nn3c(-c4n[nH]c5c4CCC5)nnc3s2)cc1	85*	73*	56	85*	72*	77*	62*	50*

High-throughput results as filed in PubChem.
